Records with an inconclusive call do not appear. Unmarked numbers belong to inactive results. Calls of active or inactive are those of the source. Calls come from the whole dose curve; as a rule, active = well fitted inhibition curve with a large enough effect; inconclusive = small, poorly fitted or top-dose-only effect, or effect the other way; inactive = no such curve, though single readings can be large or run the other way.

This assay is described as follows: Confirmation Concentration-Response Assay for lipid storage modulators: for probe SAR. The conditions noted are these: Drosophila S3 cells, BODIPY lipid droplet fluorescence, 18-24 h; series mostly up to 46.1 µM; activity change, negative = lipid storage inhibition: at the top concentration. Put shortly:
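Laser-scanning cytometry read BODIPY 493/503 lipid-droplet intensity and its ratio to CellTracker Red cell signal. Beforehand, 5,000 cells/well were exposed 18–24 h at 24 °C to test compound with oleic acid (1 µL, 400 µM). 20 µM Triacsin C defined full inhibition.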
For the compound `O=C(NC1CCCc2c1cnn2-c1cc(F)cc(F)c1)c1cccc2nccnc12` (stereo not drawn), the Potency was 3450 nM (active).

As for `O=C(NC1CCCc2c1cnn2-c1cc(F)cc(F)c1)c1ccc(F)cc1Cl` (stereo not drawn), the Potency is 2230 nM (active). As to `Cc1nc(SC(C)C(=O)Nc2nc(-c3ccccc3)cs2)n(CC2CCCO2)c1C` (stereo not drawn), the Potency was 4450 nM (active).

As to `O=C(NC1CCCc2c1cnn2-c1ccc(F)cc1F)c1cccc(F)c1F` (stereo not drawn), the Potency was 315 nM (active). For the compound `O=C(NC1CCCc2c1cnn2-c1ccc(F)cc1F)c1cccs1` (stereo not drawn), the Potency is 17.7 nM (active).

As to `O=C(NC1CCCc2c1cnn2-c1ccc(F)cc1F)C1CCCCC1` (stereo not drawn), the Potency was 4990 nM (active).

Take `CCOc1ccc(CCNC(=O)c2cc3sc(CC)cc3n2C)cc1OCC`: the Potency was 1220 nM (active). Same read-out and setting: then `CCOc1ccc(CCNC(=O)c2cc3sccc3n2CCc2ccccc2)cc1OCC`, with 28.1 nM (active); and `O=C(CSc1nnc(NCc2ccccc2)s1)Nc1nc(-c2cccc(Br)c2)cs1`, with 1250 nM (active).

On to `CCOc1ccc(CCNC(=O)c2cc3sccc3[nH]2)cc1OCC`, for which the Potency was 7910 nM (active). With `O=C(NC1CCCc2c1cnn2-c1ccc(F)cc1F)c1ccc2cc[nH]c2c1` (stereo not drawn), the Potency is 7710 nM (active). On the same count and under the same terms, the value for `O=C(NC1CCCc2c1cnn2-c1ccc(F)cc1F)c1ccsc1` (stereo not drawn) was 31.5 nM (active). The same measure, in the same setting: then `CCOc1ccc(CCNC(=O)c2cc3sccc3n2Cc2ccc(-n3cncn3)cc2)cc1OCC`, with 177 nM (active); and `O=C(NC1CCCc2c1cnn2-c1ccc(F)cc1F)c1cccc(Cn2cccn2)c1` (stereo not drawn), with 125 nM (active). With `CC(=O)NCc1ccc(-c2csc(NC(=O)Cc3cccs3)n2)cc1`, the “activity change, negative = lipid storage inhibition” value was 15%.

Take `O=C(NC1CCCc2c1cnn2-c1ccc(F)cc1F)c1ccc[n+]([O-])c1` (stereo not drawn): the “activity change, negative = lipid storage inhibition” value was -0.966%.

For `CCOc1ccc(CCNC(=O)c2cc3sccc3n2Cc2ccc(Cl)c(F)c2)cc1OCC`, the Potency was 6.3 nM (active). In the case of `CCn1c(C(=O)NCCc2ccc(OC)cc2)cc2sccc21`, the “activity change, negative = lipid storage inhibition” value is 108%. `O=C(CSc1nnc(NCc2ccccc2)s1)Nc1nc(-c2ccc(F)c(F)c2)cs1`: the Potency was 1250 nM (active).

Consider `O=C(NC1CCCc2c1cnn2-c1ccc(F)cc1F)C1CCCCN1` (stereo not drawn), for which the “activity change, negative = lipid storage inhibition” value is -5.13%. For `COc1ccc(CCNC(=O)c2cc3sccc3n2Cc2ccc(Cl)cc2)cc1OC`, the Potency was 194 nM (active). Consider `CCOC(=O)C1CCCN(C(=O)C2(NC(=O)Nc3ccc(F)cc3F)CCCCC2)C1` (stereo not drawn), for which the “activity change, negative = lipid storage inhibition” value was -2.41%. With `CCOc1ccc(CCNC(=O)c2cc3sccc3n2CC)cc1OCC`, the Potency is 158 nM (active).

(Values after PubChem BioAssay AID488913 (National Center for Advancing Translational Sciences (NCATS), 2010).)
